The whole screen tested about 1,200 compounds, of which about 65 (5%) were called active.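 Rule for the calls: active = at either tested dose, response and 90th-percentile vesicle-stain brightness of CD8 cells under set limits and under 9% cells vesicle-bound; inactive = the rest.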 Many of the other results were omitted from the sample, so actives are more common in it than they were.
Experiment: modulators of CD8 T cell-vesicle binding, confirmation, cherry-picked primary hits, two concentrations (AID 2810);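 note: lower values mean blocking of vesicle binding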;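 for percent response (vesicle binding): ratio of mean FL2 vesicle stain of CD8+ cells to that row's control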
Details: 2C CD8+ T cell-vesicle binding, flow cytometry; for double positive events: CD8+/vesicle+ events
[1] = at 15.4 µM, stronger effect = lower value

Row | Structure (SMILES) | double positive events (at 7.7 µM) [%] | double positive events [1] [%] | percent response (vesicle binding) [1] | percent response (vesicle binding) (response, at 7.7 µM) [%]
1 | Cc1sc2ncnc(NCC(C)(C)N3CCOCC3)c2c1C | 6.4 | 1.9 | 49.2% (active) | 251
2 | CCOC(=O)C1CCN(C(=O)CN2C(=O)c3ccccc3S2(=O)=O)CC1 | 13 | 23 | 203% (inactive) | 166
3 | CC(/C=C/c1ccc(C)o1)=C\C(=O)O | 19.1 | 19.8 | 196% (inactive) | 227
4 | CCOC(=O)c1c(NC(=O)CN2C(=O)NC3(CCC(C)CC3)C2=O)sc(C)c1-c1ccc(C)cc1 (stereo not drawn) | 33.5 | 23.6 | 559% (inactive) | 363
5 | O=C(NCC(=O)N1CCN(C(=O)c2ccccc2)CC1)c1ccccc1 | 13.6 | 10.6 | 148% (inactive) | 158
6 | COc1ccc(Cc2nc(-c3ccccn3)no2)cc1 | 34.9 | 19.8 | 702% (inactive) | 360
7 | COc1ccc(C(=O)NNC(=O)CSc2nnnn2C)cc1 | 13.8 | 1.8 | 19.1% (active) | 160
8 | O=c1[nH]c(CN(CCc2ccccc2)S(=O)(=O)c2ccc(Cl)cc2)nc2ccccc12 | 9.5 | 16.7 | 208% (inactive) | 239
9 | NC(=O)C1CCN(c2nc(-c3cc4ccccc4o3)cs2)CC1 | 28.4 | 8 | 128% (inactive) | 459
10 | CC(=O)Nc1ccccc1OC(C)C(=O)NC(C)c1ccc(F)cc1 (stereo not drawn) | 9.2 | 9 | 114% (inactive) | 420
11 | CCSc1ncnc2sc(C)c(C)c12 | 7.6 | 17.4 | 318% (inactive) | 354
12 | CN(CC(=O)Nc1cccc(F)c1)C(=O)c1ccc(S(=O)(=O)N2CCCC2)cc1 | 28.6 | 10.5 | 176% (inactive) | 275
13 | O=C1CC(c2nc3ccccc3[nH]2)CN1Cc1ccccc1 (stereo not drawn) | 17.2 | 4.3 | 50.8% (active) | 341
14 | CCOC(=O)C1CCN(C(=O)c2ccc(NC(=O)C3CCCO3)cc2)CC1 (stereo not drawn) | 27.3 | 1.9 | 21.8% (active) | 
15 | Cc1ccc(C(=O)NC(C)CCc2ccccc2)cc1[N+](=O)[O-] (stereo not drawn) | 27 | 32.4 | 199% (inactive) | 481
16 | C/C(=N\NC(=O)Cn1cc([N+](=O)[O-])cn1)c1ccco1 | 23.5 | 26.1 | 268% (inactive) | 291
17 | O=C(Nc1ccccc1C(=O)NCc1cccnc1)c1ccccc1Cl | 25.8 | 14.2 | 202% (inactive) | 364
18 | Cc1cccc(NS(=O)(=O)c2ccc(Oc3ccccc3)cc2)n1 | 19.3 | 10.1 | 148% (inactive) | 86.6
19 | CCCOc1ccc(N2C(=O)CC(N(O)c3ccccc3)C2=O)cc1 (stereo not drawn) | 17.3 | 14.6 | 158% (inactive) | 254
20 | CCCc1nnc(NC(=O)c2ccc(S(=O)(=O)N(C)c3ccccc3OC)cc2)s1 | 14.9 | 6 | 35.7% (active) | 216
21 | O=C(O)c1ccc(N2C(=O)CC(SC(=Nc3ccccc3)Nc3ccccc3)C2=O)cc1 (stereo not drawn) | 19.3 | 18.5 | 276% (inactive) | 663
22 | S=c1sc2c(N3CCOCC3)ncnc2n1-c1ccccc1 | 9.4 | 12.2 | 206% (inactive) | 355

Row | Structure (SMILES) | double positive events (at 7.7 µM) [%] | double positive events [1] [%] | percent response (vesicle binding) [1] | percent response (vesicle binding) (response, at 7.7 µM) [%]
23 | CSCCC(NC(=O)c1ccc(=O)n(C)n1)c1nc2ccccc2[nH]1 (stereo not drawn) | 14.9 | 0.9 | 42% (active) | 254
24 | CCCCN(C(=O)CCCc1nc2ccccc2s1)c1c(N)n(CC(C)C)c(=O)[nH]c1=O | 14.2 | 7.8 | 50.8% (inactive) | 386
25 | C=CCNC(=O)c1c(Cl)nc(C)c([N+](=O)[O-])c1C | 28.7 | 11.5 | 144% (inactive) | 122
26 | Cc1ccc(C(=O)NCCCN2CCOCC2)c(C)c1 | 30.7 | 0.7 | 30.4% (active) | 440
27 | O=C(NC(=S)Nc1nc(-c2ccccc2)cs1)c1cccs1 | 16.9 | 1.5 | 48.9% (active) | 238
28 | C/C(=N\NC(=O)c1ccc(Br)o1)c1cc2c(cc1NC(=O)CCC(=O)O)OCO2 | 36.2 | 13.6 | 208% (inactive) | 305
29 | CCOC(=O)C1CCN(C(=O)c2cccc(S(=O)(=O)NCc3ccccc3)c2)CC1 | 16.4 | 18.8 | 420% (inactive) | 128
30 | Cc1ccc(NC(=O)C2CCCO2)cc1[N+](=O)[O-] (stereo not drawn) | 25.5 | 9.4 | 161% (inactive) | 161
31 | Cc1c(C(=O)NCCSCc2c(F)cccc2Cl)cnn1-c1ccc(Cl)cc1 | 19.9 | 1.6 | 26.4% (active) | 229
32 | Cc1cc(C)cc(NC(=O)CC23CC4CC(C2)CC(n2nnc(C)n2)(C4)C3)c1 | 6.1 | 35.3 | 236% (inactive) | 200
33 | CCOc1ccc(-c2nc(N)ncc2-c2ccccc2)c(O)c1 | 4.3 | 34.2 | 276% (active) | 51.6
34 | CCCOc1ccc(C2=CC(=O)C[C@H](c3ccc(OC)cc3)C2)cc1 | 11 | 10.3 | 69.4% (inactive) | 126
35 | CCn1c(SCC(=O)NCC2CCCO2)nnc1-c1c[nH]c2ccccc12 (stereo not drawn) | 14.2 | 13.6 | 286% (inactive) | 430
36 | COc1ccc(NC(=O)C2CCC(C(C)(C)C)CC2)cc1S(=O)(=O)N1CCCCC1 (stereo not drawn) | 17.3 | 13.7 | 203% (inactive) | 135
37 | CCOc1ccc(/C(O)=C2/C(=O)C(=O)N(CCN(CC)CC)C2c2cccs2)cc1 (stereo not drawn) | 17.2 | 26.6 | 300% (inactive) | 187
38 | CCOC(=O)N1CCN(C(=O)c2ccc(N3CCCC3=O)cc2)CC1 | 9.7 | 22.5 | 213% (inactive) | 150
39 | Cc1ccccc1/C(N)=N/OC(=O)c1cccs1 | 12.4 | 17.9 | 190% (inactive) | 217
40 | O=C(O)CCc1ccc(S(=O)(=O)N2CCOCC2)cc1 | 20.5 | 28.7 | 274% (inactive) | 233
41 | Cc1cc2ncn(C(=O)N3CCCCCC3)c2cc1C | 6.8 | 21.3 | 112% (inactive) | 241
42 | O=C(NCc1cccnc1)C(=O)NCC(c1ccco1)N1CCN(c2ccccc2)CC1 (stereo not drawn) | 20.2 | 6.1 | 135% (inactive) | 202
43 | O=C(Nc1nnc(C2=COCCO2)o1)C1CCCCC1 | 47.3 | 23 | 200% (inactive) | 280
44 | O=C(N/N=C/c1cccc(OC(=O)c2ccccc2Cl)c1)c1cccnc1 | 25.8 | 10 | 87% (inactive) | 350

Row | Structure (SMILES) | double positive events (at 7.7 µM) [%] | double positive events [1] [%] | percent response (vesicle binding) [1] | percent response (vesicle binding) (response, at 7.7 µM) [%]
45 | CS(=O)(=O)NCc1ccccc1Br | 31 | 2.7 | 34% (active) | 371
46 | CC1c2ccsc2CCN1C(=O)NC(=O)c1ccc(Cl)cc1 (stereo not drawn) | 20.6 | 18.4 | 185% (inactive) | 486
47 | O=C(N/N=C/c1c(O)n(Cc2ccco2)c(=O)[nH]c1=O)c1ccccc1 | 36.4 | 21.6 | 275% (inactive) | 418
48 | CC(C)(C)NC(=O)COc1ccc(CNCc2cccnc2)cc1 | 31 | 21.6 | 446% (inactive) | 334
49 | Cc1ccc2nc(-c3cccnc3)c(NC3CCCC3)n2c1 | 16.9 | 33.3 | 211% (inactive) | 276
50 | O=C(Nc1ccccc1)N1CCc2c([nH]c3ccccc23)C1C(F)(F)F (stereo not drawn) | 14 | 38.4 | 145% (inactive) | 187
51 | CCCC(=O)N1CCc2cc(OC)c(OC)cc2C1COc1ccccc1OC (stereo not drawn) | 21.6 | 13.8 | 128% (inactive) | 276
52 | CCSc1nnc(NC(=O)c2ccc(F)c(S(=O)(=O)N3CCOCC3)c2)s1 | 23.7 | 34.2 | 203% (inactive) | 209
53 | Cc1cccc(C(=O)OCC(=O)Nc2c(C)n(C)n(-c3ccccc3)c2=O)c1 | 11 | 26.9 | 392% (inactive) | 320
54 | O=C1N=C(N2CCOCC2)S/C1=C\c1cccs1 | 8.6 | 6.3 | 248% (inactive) | 332
55 | COc1ccc(NCc2nc3ccccc3n2CCOc2ccccc2)cc1 | 35.8 | 10.6 | 221% (inactive) | 261
56 | CC1=C/C(=C(\c2ccc(O)c(C)c2)c2ccccc2S(=O)(=O)O)C=CC1=O | 8.5 | 0.5 | 14.6% (active) | 142
57 | Cc1ccc(NC(=S)N(CCCN2CCOCC2)Cc2cccs2)c(C)c1 | 8.8 | 24.8 | 268% (inactive) | 149
58 | COc1ccc(CNc2nnnn2C)cc1 | 28.6 | 12.4 | 192% (inactive) | 376
59 | CCNC(=O)CSc1nc(-c2ccccc2)cs1 | 25.1 | 14.3 | 215% (inactive) | 240
60 | COC(=O)CN1C(=S)N(C)C(=O)C1CC(=O)Nc1ccccc1 (stereo not drawn) | 18.9 | 12.8 | 120% (inactive) | 896
61 | Cc1c2cccn2cc[n+]1C | 16.6 | 4.4 | 29.6% (active) | 159
62 | COc1ccc(NC(=O)CN2CCN(S(=O)(=O)c3ccc(Cl)cc3)CC2)cc1 | 31.1 | 12 | 124% (inactive) | 164
63 | COC(=O)[C@]1(C)N[C@H](CN(C)S(=O)(=O)c2ccc(OC(F)(F)F)cc2)[C@@H]2C(=O)N(C)C(=O)[C@@H]21 | 9.2 | 26.1 | 907% (inactive) | 443
64 | COc1ccc(NC(=O)Nc2ccc(O)c3ccccc23)cc1 | 5.3 | 10 | 103% (active) | 35.3
65 | CC(=O)c1ccc(Nc2cc(C)nc3nc(C)nn23)cc1 | 10.4 | 19.9 | 90.9% (inactive) | 189
66 | CCOC(=O)C1CCCN(S(=O)(=O)c2ccc(F)c(C(=O)Nc3ccc(F)c(F)c3)c2)C1 (stereo not drawn) | 13.5 | 23.8 | 153% (inactive) | 105

From PubChem BioAssay AID2810 (NMMLSC, 2010)
